Hedgehog inh: blocks Sonic Hedgehog signaling; Shh-LIGHT2 Gli-luciferase reporter, 30 h; inhibition, % (test concentration not listed); actives 2.1% (n = 22,000); AID 2313;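 active = mean inhibition across valid replicates above about 65%, limit read from the data; inconclusive = mean under the limit, yet half or more replicates past it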;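 also: pathway switched on by Shh-conditioned medium diluted 1 in 25 in low serum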
NOMO-1 viab: STK33 inhibitor candidate reducing NOMO-1 cell viability | NOMO-1 AML viability, CellTiter-Glo luminescence, 72 h | inhibition, % (test concentration not listed) | actives 7.5% (n = 37,000) | AID 2330; in the data active = inhibition above about 80%; inconclusive = no clear call, values can overlap the other calls
PD-1 reverse act: reversal of PD-1 mediated T-cell inhibition; primary human CD4 T cells, PD-L1 beads, CellTiter-Glo 96 h; activation, % (test concentration not listed); 29,000 tested, under 10 active; AID 2316; call rule not given here;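 also: 0% = median vehicle wells and 100% = positive control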
Numbers without * were called inactive; ! = not active in a repeat. Shown are actives, neighbours in structure and some others; about 7.7% of the full set was active somewhere.

How did CSc1cccc(NC(=O)CNS(=O)(=O)c2ccc(F)cc2)c1 do in these assays?
NOMO-1 viab: -6.2; PD-1 reverse act: 1.0

How did CC(CCC(=O)Nc1ccccc1)C(=O)O (configuration not stated) do in these assays?
NOMO-1 viab: -13.4; PD-1 reverse act: 2.2

Results for O=C(O)CCS(=O)(=O)c1cccc2cccnc12 ?
NOMO-1 viab: -25.1; PD-1 reverse act: 2.1

How did C[C@H]1CN([C@@H](C)CO)C(=O)c2cccc(NC(=O)NC3CCCCC3)c2O[C@H]1CN(C)Cc1ccccc1 do in these assays?
Hedgehog inh: -7.1; NOMO-1 viab: 12.7; PD-1 reverse act: 3.1

What do the screens show for `Cc1ccc(S(=O)(=O)N2Cc3ccccc3C(C)CC23CCCCC3)cc1` (configuration not stated)?
Hedgehog inh: -39.1; NOMO-1 viab: 88.0*; PD-1 reverse act: -0.2

Results for Nc1nnc(SCC(=O)Nc2cccc(Cl)c2Cl)s1 ?
NOMO-1 viab: 54.6; PD-1 reverse act: 1.0

How did CC(=O)c1ccc(NC(=O)CNS(=O)(=O)c2ccc(C(C)(C)C)cc2)cc1 do in these assays?
NOMO-1 viab: 49.1; PD-1 reverse act: -1.9

What do the screens show for `Cc1ccc(C(=O)/C=C/Nc2ccc(C(F)(F)F)cc2)cc1`?
Hedgehog inh: -78.4; NOMO-1 viab: 6.6; PD-1 reverse act: 0.7

What do the screens show for `O=C(COc1ccc([N+](=O)[O-])cc1)Nc1ccccc1OC(F)F`?
NOMO-1 viab: 13.4; PD-1 reverse act: 0.4

Results for C[C@@H]1CN([C@@H](C)CO)C(=O)c2cc(NC(=O)Nc3ccc(C(F)(F)F)cc3)ccc2O[C@H]1CN(C)C(=O)Nc1ccc(C(F)(F)F)cc1 ?
Hedgehog inh: 10.2; NOMO-1 viab: 104.7*; PD-1 reverse act: -7.1

Results for COc1ccc(OC)c(N(CC(=O)Nc2ccc(Br)cc2F)S(C)(=O)=O)c1 ?
NOMO-1 viab: 9.8; PD-1 reverse act: 0.8

How did C[C@@H]1CN([C@@H](C)CO)C(=O)c2cc(NC(=O)Nc3cccc4ccccc34)ccc2O[C@@H]1CN(C)Cc1ccc(C(F)(F)F)cc1 do in these assays?
NOMO-1 viab: 106.4*; PD-1 reverse act: -6.7

How did COC(=O)c1c(-c2cccc(C)c2)csc1NC(=O)c1ccccc1[N+](=O)[O-] do in these assays?
NOMO-1 viab: 1.9

How did C[C@@H]1CN([C@@H](C)CO)C(=O)c2cc(NS(=O)(=O)c3ccc(F)cc3)ccc2O[C@@H]1CN(C)Cc1ccc(-c2ccccc2)cc1 do in these assays?
NOMO-1 viab: 111.4*; PD-1 reverse act: -2.5

Results for Cc1coc(C)c1C(=O)CC1(O)C(=O)N(CCCC#N)c2ccccc21 (configuration not stated) ?
NOMO-1 viab: 32.1; PD-1 reverse act: 0.5

Results for C[C@@H]1CN([C@H](C)CO)C(=O)c2cccc(NC(=O)NC3CCCCC3)c2O[C@H]1CN(C)Cc1ccccc1 ?
Hedgehog inh: 21.0; NOMO-1 viab: 114.6*; PD-1 reverse act: -6.0

What do the screens show for `C[C@H]1CN([C@@H](C)CO)C(=O)c2cc(NC(=O)Nc3ccc(C(F)(F)F)cc3)ccc2O[C@H]1CN(C)C(=O)Nc1ccc(C(F)(F)F)cc1`?
Hedgehog inh: 31.5; NOMO-1 viab: 119.6*; PD-1 reverse act: -2.0

Results for O=C(COc1ccc([N+](=O)[O-])cc1)Nc1cc(Cl)ccc1O ?
NOMO-1 viab: 54.1; PD-1 reverse act: -2.5

How did Cc1ccc(OCC(=O)O)c(C)c1 do in these assays?
Hedgehog inh: -10.7; NOMO-1 viab: -9.7; PD-1 reverse act: 0.1

How did CSc1ccccc1NC(=O)C(C)n1nc(C)c([N+](=O)[O-])c1C (configuration not stated) do in these assays?
NOMO-1 viab: 24.5; PD-1 reverse act: 0.1

How did C[C@@H]1CN([C@@H](C)CO)C(=O)c2cc(NS(=O)(=O)c3ccc(F)cc3)ccc2O[C@@H]1CN(C)Cc1ccc(C(=O)Nc2ccccc2N)cc1 do in these assays?
NOMO-1 viab: 110.4*; PD-1 reverse act: -1.0

What do the screens show for `CCOC(=O)CSc1nc2ccc(Br)cc2c(=O)n1-c1ccccc1OC`?
NOMO-1 viab: -8.5

How did COC(=O)c1ccc(NC(=O)CN2CCC(C(N)=O)(N3CCCCC3)CC2)cc1 do in these assays?
NOMO-1 viab: -5.3; PD-1 reverse act: 1.7

Results for C[C@H](CO)N1C[C@H](C)[C@H](CN(C)CC2CCCCC2)Oc2ccc(NC(=O)Nc3ccccc3)cc2CC1=O ?
Hedgehog inh: 2.5; NOMO-1 viab: 105.9*

Results for C[C@@H]1CN([C@H](C)CO)C(=O)c2cc(NS(=O)(=O)c3ccccc3)ccc2O[C@H]1CN(C)Cc1ccc(-c2ccccc2)cc1 ?
NOMO-1 viab: 107.2*; PD-1 reverse act: -1.1

Results for C[C@@H]1CN([C@@H](C)CO)C(=O)c2cc(NC(=O)Nc3ccc(F)cc3)ccc2O[C@H]1CN(C)C(=O)Nc1ccc(C(F)(F)F)cc1 ?
Hedgehog inh: -37.6; NOMO-1 viab: 61.3; PD-1 reverse act: -0.8

Results for COC(=O)c1cccc(NC(=O)CN(c2ccc(Br)c(C)c2)S(C)(=O)=O)c1C ?
NOMO-1 viab: 36.4; PD-1 reverse act: 0.2

What do the screens show for `CC(C)NC(=O)Nc1ccc2c(c1)CC(=O)N([C@H](C)CO)C[C@@H](C)[C@@H](CN(C)Cc1ccc(Cl)c(Cl)c1)O2`?
Hedgehog inh: 8.9; NOMO-1 viab: 42.6; PD-1 reverse act: -1.4

Results for O=C1NCC2(CCN(CCc3ccccc3)CC2)O1 ?
Hedgehog inh: 12.6; NOMO-1 viab: -10.3

How did COc1cc(NC(=O)COc2ccc(Cl)cc2Cl)ccc1NC(=O)c1ccccc1Cl do in these assays?
NOMO-1 viab: 38.9; PD-1 reverse act: 1.5

How did CCOC(=O)/C(=N/O)C1=NN=C(N)SC1 do in these assays?
Hedgehog inh: 2.7; NOMO-1 viab: -3.3; PD-1 reverse act: 1.6

Results for COc1ccc(NC(=O)Nc2ccc3c(c2)C(=O)N([C@H](C)CO)C[C@H](C)[C@H](CN(C)Cc2ccc(Cl)c(Cl)c2)O3)cc1 ?
Hedgehog inh: 7.3; NOMO-1 viab: 108.9*; PD-1 reverse act: -0.6

What do the screens show for `COc1ccc(NC(=O)Nc2cccc3c2O[C@@H](CN(C)Cc2ccc(C(F)(F)F)cc2)[C@H](C)CN([C@H](C)CO)C3=O)cc1`?
Hedgehog inh: -7.9; NOMO-1 viab: 84.4*; PD-1 reverse act: -2.6

Results for Cc1ccnc(NC(c2ccc([N+](=O)[O-])cc2)c2ccc3ccc(C)nc3c2O)c1 (configuration not stated) ?
NOMO-1 viab: 118.4*

Results for O=C(CSc1nc(Nc2ccccc2)nc(Nc2ccccc2)n1)N1CCN(c2ccccc2)CC1 ?
NOMO-1 viab: -6.7; PD-1 reverse act: -0.1

How did CCOC(=O)c1cnc2c(c(C)nn2C)c1Sc1nnc(SC)s1 do in these assays?
Hedgehog inh: 83.8*; NOMO-1 viab: 125.1*; PD-1 reverse act: -5.5

How did O=C(C1c2ccccc2Oc2ccccc21)N1CCCc2ccccc21 do in these assays?
Hedgehog inh: 45.8; NOMO-1 viab: 50.7; PD-1 reverse act: 0.9
